PubChem BioAssay (NCI)
About 79,000 compounds went through this panel and 15% of them were active in at least one assay; those are over-represented in the sample as a whole. Active and inactive are the calls of the source. Cut-off read from the data, not from the text of the source: active = growth inhibition above about 70%; inactive = the rest.

Tests used:
[1] = NCI Yeast Anticancer Drug Screen. Data for the rad50 strain (AID 155);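 note: 0% = growth of vehicle-only cultures of the same strain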; details: S. cerevisiae rad50 strain growth inhibition; at 50.0 µM; hits give high values
Procedure, shortened: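 Compounds were tested on a yeast strain with an engineered DNA damage repair alteration; the reported value is growth inhibition normalised to vehicle treatment.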

[2] = NCI Yeast Anticancer Drug Screen. Data for the mec2-1 strain (AID 157); details: S. cerevisiae mec2-1 strain, at 50.0 µM, hits give high values
Procedure, shortened: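 mec2-1 yeast strain, carrying an alteration in DNA damage repair or cell cycle control, was exposed to compounds; growth inhibition was measured relative to vehicle-treated controls.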

[3] = NCI Yeast Anticancer Drug Screen. Data for the sgs1 mgt1 strain (AID 161);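 note: 0% = growth of cultures given vehicle only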; details: S. cerevisiae sgs1 mgt1 strain, at 50.0 µM, hits give high values
Procedure, shortened: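 Yeast cells carrying a defined DNA-repair defect were exposed to test compounds. Growth inhibition was measured relative to vehicle-treated controls.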

[4] = NCI Yeast Anticancer Drug Screen. Data for the cln2 rad14 strain (AID 165);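 note: 0% = growth equal to vehicle treated cultures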; details: S. cerevisiae cln2 rad14 strain, at 50.0 µM, hits give high values
Procedure, shortened: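 Yeast carrying cln2 and rad14 alterations (cell cycle control and DNA damage repair) were exposed to compounds. Growth inhibition was measured against vehicle-treated controls.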

[5] = NCI Yeast Anticancer Drug Screen. Data for the bub3 strain (AID 167); details: S. cerevisiae bub3 mutant strain, at 50.0 µM, hits give high values
Procedure, shortened: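 Growth of a checkpoint-deficient yeast mutant is measured after compound exposure. Values represent inhibition relative to vehicle.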

[6] = NCI Yeast Anticancer Drug Screen. Data for the mlh1 rad18 strain (AID 175); details: S. cerevisiae mlh1 rad18 strain growth inhibition; at 50.0 µM; hits give high values
Procedure, shortened: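 Growth inhibition of the yeast strain was measured after compound exposure and expressed relative to vehicle-treated controls. The strain carries defined defects in DNA damage repair.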

Measured: growth inhibition

NC(=O)C[n+]1cccc(C(=O)Nc2ccc(Cl)cc2)c1
inactive: [1] 2.3% | [2] 9.3% | [3] 3.95% | [4] -23.4% | [5] 29.2% | [6] -0.75%

BrC1CC2CC1C1C2CC2OC21 (configuration not stated)
inactive: [1] -26.9% | [2] -12.7% | [3] -22.4% | [4] -3.9% | [5] 9.2% | [6] -48.2%

COc1ccc(NCc2cnc3nc(N)nc(N)c3c2C)cc1
inactive: [1] 7% | [2] 6.6% | [3] 16.6% | [4] 16.5% | [5] 1.85% | [6] -49%

CNC(=O)c1ccccc1Cl
inactive: [1] -0.55% | [2] 6.9% | [3] 10.8% | [4] 4.65% | [5] 3.9% | [6] 19.2%

COc1ccc(NC(=O)CC(=O)n2nc(C)c(N=Nc3ccccc3C(=O)O)c2C)cc1
inactive: [1] 8.6% | [2] 10.6% | [3] -6.05% | [4] -42.5% | [5] -1.35% | [6] 15.3%

O=[N+]([O-])c1ccc(NN=C2CCCCCC2)c([N+](=O)[O-])c1
inactive: [1] 5.95% | [2] 8.35% | [3] 8.3% | [4] -99% | [5] 7.45% | [6] -0.45%

C=C(C)[C@H]1C[C@@H](O)[C@H]2O[C@@]2(C)C1
inactive: [1] -8.05% | [2] -8.35% | [3] -25.9% | [4] -13.8% | [5] 0.8% | [6] -2.85%

O=C(Oc1c(Cl)cc(Cl)cc1Cl)c1ccc([N+](=O)[O-])cc1
inactive: [1] 9.2% | [2] 10.8% | [3] 5.45% | [4] -8.65% | [5] -9.45% | [6] -1.15%

CN(C)S(=O)(=O)c1cccc([N+](=O)[O-])c1
inactive: [1] 17.5% | [2] 7.5% | [3] 18.1% | [4] 8.5% | [5] -6.3% | [6] 8.8%

O=C(O)c1c[nH]c(=O)[nH]c1=O
inactive: [1] 1.25% | [2] -5.4% | [3] 1.25% | [4] -5.55% | [5] 0.65% | [6] -7.5%

CCOC(=O)NCS(=O)(=O)N1CCOCC1
inactive: [1] 25.6% | [2] 9.25% | [3] 8% | [4] 19.6% | [5] 3.45% | [6] 9.7%

CCOC(=O)C(C)(C)C(O)C(C)C (configuration not stated)
inactive: [1] 20.7% | [2] -18.8% | [3] -15.2% | [4] 48.4% | [5] -12.7% | [6] 3.95%

Cc1cc(=O)c2c(ccc3c(=O)cc(C)[nH]c32)[nH]1
inactive: [1] -56.8% | [2] -21.2% | [3] -14.3% | [4] -52.2% | [5] -3.1% | [6] 3.25%

CCCCCCSc1nc2c([nH]1)c(=O)n(C)c(=S)n2C
inactive: [1] 2.5% | [2] -3.1% | [3] 1.35% | [4] 1.5% | [5] 13.9% | [6] 19.1%

Cc1nc[nH]c1[N+](=O)[O-]
inactive: [1] -6.6% | [2] -11% | [3] -10% | [4] 2.2% | [5] -0.85% | [6] -12.7%

O=C1CSC(c2cccc(C(F)(F)F)c2)N1c1nncs1 (configuration not stated)
inactive: [1] 10.5% | [2] 2.15% | [3] 19.6% | [4] 7.95% | [5] 16.6% | [6] 15.1%

CCOC(=O)c1ccc(NCc2nc3ccccc3nc2C)cc1
inactive: [1] -17.8% | [2] -4% | [3] -18% | [4] -29.1% | [5] 1.95% | [6] -19.2%

Cc1cc2c(=O)c3ccccc3[nH]c2c(C(N)=O)c1C
inactive: [1] 39.5% | [2] 7.8% | [3] 1.75% | [4] -6.9% | [5] -10.5% | [6] 15.3%

CNC(=O)C(C)Oc1ccc(OCC2CCCCC2)cc1 (configuration not stated)
inactive: [1] -0.8% | [2] -44.2% | [3] -14.4% | [4] -35.5% | [5] -46.9% | [6] -55.6%

CN(C)c1nc(NN)c2c(-c3ccccc3)c(-c3ccccc3)oc2n1
inactive: [1] 10.2% | [2] 3.9% | [3] 2.3% | [4] 9.35% | [5] 20.2% | [6] -11.2%

N/N=C1\C(Cl)=C(Cl)c2ccccc21
inactive: [1] 6.65% | [2] -6.35% | [3] 10.2% | [4] -11.8% | [5] 2.95% | [6] 8.3%

CC(=O)Nc1ccc(N)cc1-c1ccc(N)cc1
inactive: [1] -2.75% | [2] -16.9% | [3] 1.5% | [4] 29.1% | [5] 5.25% | [6] -18%

CN(C)[C@@H]1C(=O)C(C(=O)NCN2CCN(C(=N)N=C(N)N)CC2)=C(O)[C@@]2(O)C(=O)C3=C(O)c4c(O)cccc4[C@@](C)(O)[C@H]3C[C@@H]12
inactive: [1] -0.05% | [2] 1.65% | [3] -3.2% | [4] 14.2% | [5] 10.7% | [6] -5%

NC(=O)NC(=O)Cc1ccc(N)cc1
inactive: [1] 4.6% | [2] -9.1% | [3] 1.9% | [4] 1.1% | [5] 4% | [6] -4.9%

CCOC(=O)NN(C(=O)OCC)C(C)(C)C(C)=O
inactive: [1] 7.3% | [2] 5.35% | [3] 5.15% | [4] -29.2% | [5] 17.8% | [6] 12.1%

O=S(=O)(c1ccc(NC(=S)N2CCOCC2)cc1)N1CCCCC1
inactive: [1] -3.45% | [2] 1.1% | [3] -10.1% | [4] 1.6% | [5] -5.95% | [6] 8.65%

O=C1c2ccccc2S[C@@H](O)[C@@H]2CCCN12
inactive: [1] -31.9% | [2] -13.7% | [3] -64.7% | [4] -13.7% | [5] -41.8% | [6] -41.7%

CCC(C(=O)O)=C1CCCCC1
inactive: [1] 11.1% | [2] -8.15% | [3] -0.35% | [4] 9.15% | [5] 5.85% | [6] -3.9%

CCOC(=C\C=C\C1=[N+](C)c2ccccc2C1(C)C)/C=C/C=C1/N(C)c2ccccc2C1(C)C
active: [2] 87.6% | [4] 82.5% | [5] 81.8%
inactive: [1] 17.6% | [3] 34.2% | [6] 27.6%

CCC(=O)Oc1ccc(C(=O)O)cc1
inactive: [1] 6.2% | [2] -10% | [3] -12.1% | [4] -39.5% | [5] -26.5% | [6] 1.45%

CCCCCC[N+]12CC=C3COC(=O)C(C)(O)C(C)(O)C(C)C(=O)OC(CC1)C32 (configuration not stated)
inactive: [1] 0.7% | [2] -6.15% | [3] -0.25% | [4] 13.7% | [5] -3.35% | [6] 7.85%

CC(=O)Nc1ccc(C(=O)NN2C(=O)CSC2c2ccc([N+](=O)[O-])cc2)cc1 (configuration not stated)
inactive: [1] -24.1% | [2] -39.8% | [3] -54.5% | [4] -6.3% | [5] -24.3% | [6] -53.2%

COc1ccc2c(N=[N+]=[N-])cc(C)nc2c1
inactive: [1] -42.2% | [2] -1.45% | [3] -16.9% | [4] -57.5% | [5] 1.55% | [6] 20.4%

O=[N+]([O-])c1ccc(S(=O)(=O)N/N=C/c2cccc([N+](=O)[O-])c2)cc1
inactive: [1] -8.15% | [2] -13.2% | [3] 1.1% | [4] -15% | [5] 0.35% | [6] -12.1%

COc1ccc(-c2nc(N)nc(-c3cc(C)ccc3O)c2Cl)cc1
inactive: [1] 12.7% | [2] -0.45% | [3] 5.3% | [4] 17.4% | [5] 6.5% | [6] 12.6%

CCCCC1(C=O)NC(=O)N(C)C1=O (configuration not stated)
inactive: [1] 5% | [2] 2.35% | [3] -10.8% | [4] 5.6% | [5] 7.2% | [6] -9.35%

COC(=O)C1C(=O)c2ccccc2C(C)C1c1ccccc1C (configuration not stated)
inactive: [1] 5% | [2] 41.4% | [3] 26.2% | [4] 4.15% | [5] 55.8% | [6] 27.6%

COC1CC(C)(NC(=O)C(F)(F)F)C2OC(c3ccccc3)OCC2O1 (configuration not stated)
inactive: [1] -25% | [2] -17.7% | [3] -41.4% | [4] -35% | [5] -3.85% | [6] -9.65%

CCOC(=O)C1C=C1C(C)(C)O (configuration not stated)
inactive: [1] -15.4% | [2] 9.3% | [3] -13.1% | [4] 1% | [5] 3.9% | [6] -32.9%

CNC1=C(Sc2ccc(C)cc2)C(=O)c2ccccc2C1=O
inactive: [1] -4.9% | [2] 1.8% | [3] 5.4% | [4] -0.45% | [5] -9.05% | [6] -8.7%

O=S(=O)(c1ccccc1)C1(Sc2ccccc2)CC(Br)[C@@H](Br)C1 (some centres not stated)
inactive: [1] 21.9% | [2] 7.3% | [3] 25.5% | [4] 8% | [5] -6.65% | [6] -5.55%

COC(=O)C1C(=C(c2ccccc2)c2ccccc2)C1c1ccccc1 (configuration not stated)
inactive: [1] -1.75% | [2] -15.2% | [3] -11.8% | [4] -11.4% | [5] 6.85% | [6] -8.7%
